Assay outcomes as filed in PubChem BioAssay.
PLAP activator = human PLAP activation; purified PLAP enzyme, luminescent substrate read-out; hits give high values; activation fold at 20 µM; 96,000 tested, 1.2% active; AID 696; in the data active = activation fold above about 2
Cav32 inh = inhibitors of human Cav3.2 T-type calcium channel; B-score at 10 µM; AID 449739; O95180; 100,000 tested, 4% active; Cav3.2-expressing cells, Fluo-4 calcium fluorescence FDSS; hits give low values;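 active = single-dose well whose peak fluorescence ratio is a statistical outlier from its plate by either plate-standardised score or position-corrected B-score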
Target sequence (O95180 whole entry, looked up): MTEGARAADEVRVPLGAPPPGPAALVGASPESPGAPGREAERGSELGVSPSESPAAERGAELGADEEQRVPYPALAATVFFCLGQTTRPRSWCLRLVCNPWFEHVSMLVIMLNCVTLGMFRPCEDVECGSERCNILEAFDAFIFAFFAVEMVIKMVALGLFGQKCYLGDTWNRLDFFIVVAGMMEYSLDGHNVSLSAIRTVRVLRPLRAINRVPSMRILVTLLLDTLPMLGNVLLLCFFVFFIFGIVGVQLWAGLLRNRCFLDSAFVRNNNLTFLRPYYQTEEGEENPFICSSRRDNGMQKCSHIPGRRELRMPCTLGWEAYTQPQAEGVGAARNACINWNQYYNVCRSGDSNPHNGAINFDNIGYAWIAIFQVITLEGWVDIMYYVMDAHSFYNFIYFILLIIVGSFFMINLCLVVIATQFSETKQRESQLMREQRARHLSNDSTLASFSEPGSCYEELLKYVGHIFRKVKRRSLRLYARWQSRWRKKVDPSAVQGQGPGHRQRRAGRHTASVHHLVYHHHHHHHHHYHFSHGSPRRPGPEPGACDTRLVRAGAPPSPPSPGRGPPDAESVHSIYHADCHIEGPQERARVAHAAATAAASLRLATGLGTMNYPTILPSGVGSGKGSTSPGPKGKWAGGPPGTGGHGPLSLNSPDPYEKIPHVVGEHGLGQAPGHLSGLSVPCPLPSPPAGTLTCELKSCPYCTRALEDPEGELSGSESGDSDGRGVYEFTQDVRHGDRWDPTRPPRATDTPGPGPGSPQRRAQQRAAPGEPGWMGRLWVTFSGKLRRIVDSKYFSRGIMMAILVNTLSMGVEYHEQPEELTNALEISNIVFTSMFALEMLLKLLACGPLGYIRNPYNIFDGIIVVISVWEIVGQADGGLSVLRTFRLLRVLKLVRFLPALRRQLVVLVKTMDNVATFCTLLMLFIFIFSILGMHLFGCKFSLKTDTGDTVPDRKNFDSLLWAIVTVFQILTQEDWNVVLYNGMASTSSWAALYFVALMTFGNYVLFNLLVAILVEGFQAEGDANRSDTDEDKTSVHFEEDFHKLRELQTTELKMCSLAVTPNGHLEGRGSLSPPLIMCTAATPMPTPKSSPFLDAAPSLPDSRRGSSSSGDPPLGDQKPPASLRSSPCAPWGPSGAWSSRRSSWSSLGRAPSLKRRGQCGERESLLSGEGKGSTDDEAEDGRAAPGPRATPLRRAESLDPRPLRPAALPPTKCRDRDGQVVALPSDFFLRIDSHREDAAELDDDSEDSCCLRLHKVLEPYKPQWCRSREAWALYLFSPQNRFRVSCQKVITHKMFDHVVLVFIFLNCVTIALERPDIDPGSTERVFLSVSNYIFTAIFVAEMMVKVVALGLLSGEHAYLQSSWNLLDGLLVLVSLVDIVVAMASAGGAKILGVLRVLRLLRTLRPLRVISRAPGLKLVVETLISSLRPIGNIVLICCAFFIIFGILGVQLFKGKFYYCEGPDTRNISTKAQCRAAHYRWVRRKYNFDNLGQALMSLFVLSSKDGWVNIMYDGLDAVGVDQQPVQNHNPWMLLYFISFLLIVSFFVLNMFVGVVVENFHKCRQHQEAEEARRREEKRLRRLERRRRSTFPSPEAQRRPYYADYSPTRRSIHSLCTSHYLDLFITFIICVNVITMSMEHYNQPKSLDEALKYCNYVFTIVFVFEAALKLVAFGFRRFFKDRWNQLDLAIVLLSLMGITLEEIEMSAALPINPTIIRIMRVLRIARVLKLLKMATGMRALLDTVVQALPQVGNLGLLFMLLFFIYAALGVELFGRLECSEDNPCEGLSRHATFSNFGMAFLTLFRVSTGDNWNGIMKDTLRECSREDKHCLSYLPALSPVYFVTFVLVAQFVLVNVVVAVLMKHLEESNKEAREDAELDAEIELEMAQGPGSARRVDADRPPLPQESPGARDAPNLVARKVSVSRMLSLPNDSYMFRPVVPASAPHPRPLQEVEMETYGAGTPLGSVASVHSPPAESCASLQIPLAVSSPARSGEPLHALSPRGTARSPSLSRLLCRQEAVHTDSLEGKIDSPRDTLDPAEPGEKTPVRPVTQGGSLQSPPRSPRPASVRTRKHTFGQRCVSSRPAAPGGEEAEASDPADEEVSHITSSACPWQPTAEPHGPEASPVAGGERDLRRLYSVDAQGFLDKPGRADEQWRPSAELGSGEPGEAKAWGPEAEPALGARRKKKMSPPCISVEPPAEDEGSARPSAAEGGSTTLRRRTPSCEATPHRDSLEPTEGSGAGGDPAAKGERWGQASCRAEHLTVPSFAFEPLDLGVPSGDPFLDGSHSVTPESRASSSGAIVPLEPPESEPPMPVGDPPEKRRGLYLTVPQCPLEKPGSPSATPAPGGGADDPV
M1 ag = agonists of M1 muscarinic receptor. 64,000 tested, 3% active. B-score at 10 µM. CHO-M1 cells, Fluo-4 calcium fluorescence, agonist mode; hits give high values. AID 626;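 active = fluorescence rise, raw or as B-score row- and column-corrected plate score, outside the 99.7% band of its plate's samples, either direction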
HER2 expr 66K = inhibitors of human Her2 kinase expression; SKBR-3 HER2 protein level, AlphaScreen, 18-24 h; hits give low values; HER2 level % of control, % at 10 µM; 65,000 tested, 0.69% active; AID 645;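 active = HER2 level under 5% of the carrier-only control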;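 note: 100% = DMSO carrier and 0% = 500 nM PU-H71 HSP90 inhibitor; lower value means stronger loss of Her2 protein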
M1 antag = antagonists of rat M1 muscarinic receptor | B-score at 10 µM | 64,000 tested, 3.4% active | CHO-M1 cells, Fluo-4 calcium, ACh EC80 antagonist mode; hits give low values | AID 628 | P08482;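 active = calcium fluorescence response, raw or row-and-column corrected B-score, differing from the plate sample mean either way at a set confidence level, mostly lower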
Numbers without * were called inactive; · = no result shown. In the library only some 7.9% were active in any assay of this set; here they are far more common.

SMILES	PLAP activator	Cav32 inh	M1 ag	HER2 expr 66K	M1 antag
O=C(O[C@@H]1OC2COC(=O)c3cc(O)c(O)c(O)c3-c3c(cc(O)c(O)c3O)C(=O)O[C@@H]([C@H]1O)[C@@H]2O)c1cc(O)c(O)c(O)c1	·	-0.685	·	·	·
CCOc1ccc(CNC(=O)CCCOc2cc(=O)n(C)c3ccccc23)cc1	1.8	·	·	·	·
Cc1cc2oc(=O)cc(COC(=O)c3cccc(N(C)C)c3)c2cc1C	·	·	-1.91	98.1	-0.0787
Cc1cc(OC(C)C(=O)N/N=C/CC(C)c2ccccc2)ccc1Cl (stereo not given)	1	-6.48*	·	·	·
Nc1c(Br)cc(Br)c(N2CCCC2=O)c1Br	1	0.569	·	98.0	·
CC1(C)N=C(SCC(=O)Nc2ccccc2)C(c2ccc(Cl)cc2)=N1	1	-6.74*	·	·	·
O=S1(=O)[C@H]2C[C@@H]3C=C[C@]2(CN1Cc1ccc(C(F)(F)F)cc1)O3	·	0.943	·	·	·
Cc1cc(Cl)c(S(=O)(=O)N2CCCC2)cc1OCC(=O)NC1CCCCC1	2*	2.19	·	·	·
Cc1cc(NC(=O)c2cnn3cccnc23)no1	0.9	0.875	0.0695	89.0	0.809*
CC(C)CCN1C(=O)c2ccc(C(=O)NCc3ccco3)cc2C1=O	0.9	·	1.47	33.8	0.559
O=C(O)c1cnc(-c2ccccc2)nc1Sc1cccc(Cl)c1	1.5	-6.28*	·	·	·
Cc1sc(-c2ccncc2)nc1OC(=O)c1ccccc1	1.3	-0.0421	·	·	·
CCOC(=O)N1CCN(C(=O)CN(C2CCCCC2)S(=O)(=O)c2ccc(C)cc2)CC1	1.6	0.954	-0.509	101.6	-0.184
CCCCN1C2=C(C(=O)CC(C)(C)C2)C(c2ccccc2)C2=C1c1ccccc1C2=O (stereo not given)	1.1	0.687	·	·	·
COc1ccccc1N(CCC#N)C(=O)CSc1nc(-c2ccccc2)cn1N	1	0.571	0.295	97.5	0.586
CC(C)C1Nc2ccc(S(N)(=O)=O)cc2C2C=CCC21 (stereo not given)	1.2	-0.877	2.13*	82.9	-0.0391
CCCCNC(=S)NNC(=O)c1csc(CC)c1	·	0.143	·	·	·
O=c1[nH]c(NCCO)nc2c1C1(CCCC1)Cc1ccccc1-2	1.1	-4.13*	·	·	·
[2H]c1c([2H])c([2H])c(-c2nc(N3CCCCCC3)sc2C(=O)c2ccccc2)c([2H])c1[2H]	0.9	-1.86	·	·	·
CN(C)c1ccc(-c2nc3ccccc3n2C)cc1	0.9	0.111	-0.0365	85.6	-0.0524
Cc1cc2nc(CCN(C(=S)NCC(C)C)C3CCCC3)[nH]c2cc1C	2.4*	-4.26*	·	·	·
N#CCCN1CCN(S(=O)(=O)c2ccc(S(=O)(=O)N3CCCCCC3)cc2)CC1	1	0.0626	-0.424	64.2	-0.0937
CCN(CC)c1cc(C)c2cc(NC(=O)CNC(C)=O)ccc2n1	1	0.832	·	119.7	·
COc1ccc(C2NC(=O)N(CCCC(=O)O)C(C)=C2C(=O)OCc2ccccc2)cc1 (stereo not given)	·	1.12	·	·	·
Cc1nc(-c2ccc(Cl)cc2)sc1C1(C)CC(c2cccc(F)c2)=NO1 (stereo not given)	·	-0.784	·	·	·
SMILES	PLAP activator	Cav32 inh	M1 ag	HER2 expr 66K	M1 antag
Cc1ccccc1C(=O)NNc1ccc([N+](=O)[O-])cc1	0.8	-0.768	·	·	·
C=CCn1c(COc2ccccc2)nnc1SC(C)C(=O)N/N=C/c1cc(Cl)ccc1O (stereo not given)	1.7	·	·	·	·
CC(C)(C)c1nn(-c2ccccc2)c2[nH]c(=O)c(CNc3ccc4c(c3)OCCO4)cc12	1.7	-0.0938	·	·	·
COc1ccc(-c2nnc(SCC(=O)NC(C)c3ccccc3)o2)cc1OC (stereo not given)	1.1	-0.441	-0.0501	107.1	-0.807
N#Cc1ccc(CSc2nnc(-c3cccnc3)n2-c2ccccc2)cc1	0.8	1.95	-0.211	83.7	0.279
COc1cccc(/C=N\NC(=O)C2C(=O)NCC2c2ccccc2)c1O (stereo not given)	2.5*	-1.24	·	·	·
COc1ccc(-c2nn3c(C4CCCCC4)nnc3s2)cc1OC	1.6	-0.19	0.978	133.1	0.0256
CC(C)NC(=S)Nc1ccc(Oc2ccccc2)cc1	1	-4.74*	·	·	·
CCC(C)(C(=O)NC1CCCC1)N(Cc1ccco1)C(=O)c1ccc2c(c1)OCO2 (stereo not given)	1.1	-3.58*	0.0261	83.2	-0.875
CC(C)CC(=O)N1CCN(C(=O)CCC2CCCC2)CC1	1	-0.778	-0.41	121.0	0.171
O=C(Nc1ccc(OCC(=O)N2CCC(Cc3ccccc3)CC2)cc1)c1ccco1	1.9	-7.2*	·	·	·
COc1ccc2c(c1)[nH]c1c(N3CCN(Cc4ccc5c(c4)OCO5)CC3)ncnc12	1.9	·	2.25	62.2	-1.93
Cc1cc(C(=O)N[C@@H](c2ccccc2)[C@]2(C)C[C@H]2[C@@H](C)C(=O)Nc2ccc3ccccc3c2)no1	·	-4.57*	·	·	·
COc1ccc(C(=O)Nc2nc3cc(OC)c(OC)cc3c(=O)[nH]2)cc1	1	0.339	-0.13	97.4	10.3*
Cc1ccccc1C(=O)c1ccc2c(c1)n(C)c(=O)n2C	1.7	0.863	0.0021	118.2	0.392
COc1ccc2nc(SCC(=O)Nc3ccccc3C#N)[nH]c2c1	2.1*	-0.321	-0.682	284.8	0.00212
O=C(N/N=C/c1cc2ccccc2nc1Cl)/C(=C/c1cccs1)NC(=O)c1ccccc1	1.5	-5.87*	·	·	·
Cc1cc(C(=O)CN2C(=O)NC(c3ccccc3)(c3ccccc3)C2=O)c(C)n1Cc1ccccc1	1.2	-4.99*	·	·	·
C=C1CCN([C@@H](CC(C)C)C(=O)Nc2nc3ccc(Cl)cc3s2)S(=O)(=O)c2ccccc21	·	-0.508	·	·	·
CCOc1ccc(/C(O)=C2/C(=O)C(=O)N(c3nc(C)c(C)s3)C2c2ccco2)cc1 (stereo not given)	1.3	-5.68*	-0.484	114.9	-0.63
Cc1ccc(S(=O)(=O)c2c(C)cc(C)nc2Oc2cccc(C(F)(F)F)c2)cc1	1.1	-6.28*	·	·	·
O=C(NC1CCCC1)C(c1c[nH]c2ccccc12)N(C(=O)Cn1nnc(-c2ccc(Cl)cc2)n1)c1ccccc1 (stereo not given)	1.2	-4.63	·	·	·
Cn1cccc1Cc1nnc(SCC(=O)Nc2ccc3c(c2)OCO3)n1CCc1ccccc1	1.6	-9.23*	0.774	104.7	-0.522
Cn1cc(C(=O)c2ccc(Cl)cc2Cl)cc1C(=O)N/N=C(\N)COc1cccc(C(F)(F)F)c1	2*	-8.36*	·	·	·
CC1(C)Cc2ccccc2-c2nc3ccccc3c(=O)n21	1	-0.909	-0.223	95.3	-0.677
SMILES	PLAP activator	Cav32 inh	M1 ag	HER2 expr 66K	M1 antag
CC(C)C1C(C#N)=C(N)Oc2n[nH]c(-c3ccccc3)c21 (stereo not given)	·	0.107	-0.152	135.6	1.27*
Cc1c(Cl)c(C(=O)Nc2nc3ccccc3n2CCN2CCCCC2)nn1C	2.5*	·	·	·	·
CC(C)Nc1nc(NC(C)C)nc(N(C)C#N)n1	0.9	-0.812	0.863	102.1	-0.114
Cc1nc(-c2ccccc2)sc1-c1nc(-c2cccs2)ncc1S(=O)(=O)c1ccccc1	1	-4.79*	·	·	·
CCN1C(=O)CC(C(=O)O)SC1=Nc1ccc(OC)cc1 (stereo not given)	1	-0.17	-0.364	106.5	0.614
NC1=NC2(CCN(Cc3ccccc3)CC2)n2c(nc3ccccc32)N1	2.6*	-0.318	-0.954	98.5	-0.887
O=C(NC(NNc1ccc([N+](=O)[O-])cc1)(C(F)(F)F)C(F)(F)F)c1ccccc1Cl	1.1	-8.47*	·	·	·
